Spn DPM-DC inh – S. pneumoniae DPM-DC inhibition | purified DPM-DC, PK/LDH coupled NADH fluorescence | calls only at 10 µM | hit rate 0.49% among 65,000;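 active = the 320 compounds with the highest percent inhibition in the single-dose primary screen, excluding strongly autofluorescent ones, cut at about 32% in these data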;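 note: kinetic rate of NADH fluorescence loss reporting ADP formed by the decarboxylase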
Spn PMK inh – S. pneumoniae PMK inhibition; inhibition, % at 10 µM; hit rate 0.49% among 65,000; purified PMK, PK/LDH-coupled NADH absorbance 340 nm;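 active = top-ranked compounds by inhibition in the single 10 µM screen, taking a fixed number of the strongest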
NADH coupling – inhibition of NAD/NADH coupling enzymes, library profiling; coupled PK/LDH NADH assays, four targets; IC50, µM (highest dose often 10 µM); hit rate 0.02% among 65,000;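 active = single-dose screening hits from any of four coupled enzyme assays that gave an IC50 when retested across doses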;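 note: the DPM-DC format reads NADH fluorescence rather than 340 nm absorbance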
A340 absorber – compounds absorbing at 340 nm | fold change at 10 µM | 65,000 tested, under 10 active | compound absorbance at 340 nm, fold over control | AID 708;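 active = at 10 µM dose, initial 340 nm absorbance at least 2 fold that of control wells; inactive = change under 2 fold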;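 note: initial absorbance extrapolated from kinetic A340 decline of NADH oxidation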
Fluor 339 460 – intrinsic fluorescence of library compounds, ex339/em460 – biochemical, MLSMR library, data from DPM-DC assay, artefact control, profiling panel; compound autofluorescence, ex339/em460 nm, NADH buffer; active compounds read high; 1 = no-compound wells, NADH background; fluorescence fold increase at 10 µM; hit rate 5.5% among 65,000;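 active = at 10 µM, mean starting fluorescence two-fold or more over control wells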;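 note: signal is the first read of a kinetic run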
MK inhibit – inhibitors of Streptococcus pneumoniae mevalonate kinase | purified MK, PK/LDH-coupled NADH absorbance 340 nm | inhibition, % at 10 µM | hit rate 0.48% among 65,000;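 active = ranked among the strongest by inhibition in the single 10 µM screen, a fixed top-ranked set picked for dose follow-up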
A number is an active result; - = inactive; . = no result shown; + = active, no number. An excerpt weighted towards active compounds, which were near 6.8% of everything screened.

SMILES | Spn DPM-DC inh | Spn PMK inh | NADH coupling | A340 absorber | Fluor 339 460 | MK inhibit
CS(=O)(=O)N(CCc1ccccc1)CC(=O)NCC1CCCO1 (centres undefined) | - | - | - | - | - | -
Cc1cccc2cc3c(NC(=O)c4ccccn4)nn(C)c3nc12 | - | - | - | - | 2.1 | -
Brc1c(CSc2nncn2-c2ccccc2)nc2ncccn12 | . | - | - | - | 4 | -
CCOC(=O)CC(=O)CSc1nc(-c2cccnc2)ccc1C#N | . | - | - | - | 2.1 | -
CC(C)(C)NC(=O)c1ccc2c(c1)N(CC(=O)N1CCN(c3ccc(F)cc3)CC1)C(=O)C(C)(C)O2 | - | - | - | - | - | -
CCN(CC)CC(=O)Nc1ccc(-c2nc3cc(NC(=O)CN(CC)CC)ccc3o2)cc1 | . | - | - | - | 3 | -
N#Cc1c(N)nc2c(c1-c1ccncc1)CCCCCC2 | - | - | - | - | 2.1 | -
CC(C)(C)C(=O)Cn1c(=O)n(CC2CCCO2)c(=O)c2ccccc21 (centres undefined) | - | - | - | - | - | -
O=C(CSc1cccc2cccnc12)N1CCCC1 | . | - | - | - | 3.94 | -
O=C(Nn1c(=S)[nH]c2ccccc2c1=O)c1ccncc1 | - | - | - | - | - | -
COc1cc(-c2cc3nc(C)c(C)c(=O)n3[nH]2)cc(OC)c1OC | - | - | - | - | 2 | -
O=C(NCc1cccs1)C1CCCN(S(=O)(=O)c2cccs2)C1 (centres undefined) | - | - | - | - | - | -
Cc1onc(-c2c(F)cccc2Cl)c1C(=O)OCn1nnc2ccccc2c1=O | - | - | - | - | - | -
CCC(=O)Nc1c(-c2ccc(OC)cc2)c(=O)c2ccccc2n1C | . | - | - | - | 3.8 | -
CN(C)Cc1nc2ccccc2c(=O)n1Cc1nc(-c2cc3ccccc3o2)cs1 | + | - | - | - | - | -
CCOC(=O)CSC1=Nc2ccccc2C2=NC(CC(=O)NCc3cccs3)C(=O)N12 (centres undefined) | - | - | - | - | - | -
Cc1ccc(F)c(NC(=O)C2CCCCC2C(=O)O)c1 (centres undefined) | - | - | - | - | - | -
CCOC(=O)C1CCN(Cc2ccc(O)c(OC)c2)CC1 | - | - | - | - | - | -
Cc1nn2c(N3CCN(C(=O)c4ccco4)CC3)cc(C(C)(C)C)nc2c1-c1ccccc1 | - | - | - | - | 2.6 | -
COc1ccc2cc3cc(C(=O)NCC4CCCO4)oc3nc2c1 (centres undefined) | . | - | - | - | 3.5 | -
CCN(CC)c1ccc(-c2c(C#N)c(N)nc(OC)c2C#N)cc1 | . | - | - | - | 2.5 | -
NC1C2CN(c3nc4c(cc3F)c(=O)c(C(=O)O)cn4-c3ccc(F)cc3F)CC12 (centres undefined) | - | - | - | - | 2.1 | -
CCCC(=O)C1=C(O)C(C(=O)OC)C(C)(C)CC1=Nc1ccncc1 (centres undefined) | - | - | - | - | - | -
CC(C)C(=O)N1CCN(c2nc(-c3ccccc3)c3c(c2C#N)CCCC3)CC1 | . | - | - | - | 2.2 | -
Nc1c(C(=O)Nc2ccc(F)cc2)sc2nc(-c3ccco3)ccc12 | . | - | - | - | 3.77 | -
SMILES | Spn DPM-DC inh | Spn PMK inh | NADH coupling | A340 absorber | Fluor 339 460 | MK inhibit
O=C1NC(=S)SC1=C1CCCCCC1 | - | - | - | - | - | -
COCCn1c(=N)c(C(=O)NCCc2ccc(OC)cc2)cc2c(=O)n3cccc(C)c3nc21 | - | - | - | - | 2.7 | -
C=CCn1c(NC(=O)c2ccco2)c(S(=O)(=O)c2ccccc2)c2nc3ccccc3nc21 | . | - | - | - | 3.8 | -
Cc1ccc2c(c1)N(Cc1ccncc1)C(=O)C(C)O2 (centres undefined) | - | - | - | - | - | -
O=C(O)CCc1ccc(-c2ccc(Cl)cc2)n1CC(=O)O | - | - | - | - | - | -
Cc1occc1C(=O)Nc1nnc(C(F)(F)F)s1 | + | 74 | - | - | - | 59
COc1ccc(S(=O)(=O)N2CCN(C(=O)COc3ccc4c(C)cc(=O)oc4c3)CC2)cc1 | - | - | - | - | 2.56 | -
Cc1cccn2c(=O)c(C=NCc3ccccc3)c(NCCO)nc12 | - | - | - | - | 3.6 | -
COc1ccc(N2CCN(C(=O)c3cn(C)c(=O)c4c3c3ccccc3n4C)CC2)cc1 | - | - | - | - | - | -
CNc1nnc(-c2cccc(N(C)C)c2)s1 | - | - | - | - | 2.9 | -
Cc1ccc(-n2c(SCC(=O)NCc3ccco3)nnc2-c2cccnc2)c(C)c1 | + | - | - | - | - | -
CCOc1ccccc1CN1C(=O)NC(C)(c2ccccc2)C1=O (centres undefined) | - | - | - | - | - | -
Cc1occc1-c1nnc(SCC(=O)N2CCOCC2)n1CCc1ccccc1 | - | - | - | - | - | -
O=C(OCC(=O)N1CCN(C(=O)c2ccco2)CC1)c1cc(-c2ccccc2)nc2ccccc12 | - | - | - | - | - | -
O=C1Nc2ccc(S(=O)(=O)NCCC3=CCCCC3)c3cccc1c23 | . | - | - | - | 3.6 | -
CCOC(=O)c1[nH]c2ccc(OCC)cc2c1NC(=O)CN1CCN(c2ccccc2)CC1 | - | - | - | - | 3.2 | -
Cc1cc(=O)oc2cc(OCC(=O)N3CCCC(C)C3)ccc12 (centres undefined) | - | - | - | - | 2.69 | -
Cc1cc(-c2cccnc2)c(C#N)c(SCC#N)n1 | - | - | - | - | - | -
c1ccc2[nH]c(SCc3ccc(-c4nnco4)cc3)nc2c1 | - | - | - | - | - | -
COc1ccc(OC)c(C2=NO[C@@H]3C(=O)N(c4cc(Cl)ccc4OC)C(=O)[C@H]23)c1 | - | - | - | - | 2.02 | -
CCOC(=O)c1cnn2c(C)cc(-c3ccc(F)cc3)nc12 | . | - | - | - | 2.2 | -
O=C(COC(=O)c1ccc(S(=O)(=O)Nc2ccccc2)cc1)NCCN1C(=O)CSC1=O | - | - | - | - | - | -
O=C1c2ccccc2NC(c2ccccn2)N1c1ccc(Cl)cc1 (centres undefined) | . | - | - | - | 4.83 | -
CON(C)c1nc(OCCNC(=O)OCc2ccc(Cl)cc2Cl)nc(N(C)C)n1 | - | 25 | - | - | - | -
CCOC(=O)Oc1ccc2oc(=O)cc(C)c2c1 | - | - | - | - | - | -
SMILES | Spn DPM-DC inh | Spn PMK inh | NADH coupling | A340 absorber | Fluor 339 460 | MK inhibit
CC(C(=O)NCC1CCCO1)N(C(=O)c1snc(C(N)=O)c1N)c1cccc(F)c1 (centres undefined) | - | - | - | - | 3.9 | -
Cc1cc(C)n2nc(SCc3cc(=O)n4c(C)cccc4n3)nc2n1 | - | 28.0 | - | - | - | -
COc1cccc(-c2nc(CS(=O)CC(=O)NCc3ccccc3)c(C)o2)c1 (centres undefined) | - | - | - | - | - | -
COc1ccc(OC)c(CCNC(=O)CS(=O)(=O)Cc2nc(-c3ccccc3C)oc2C)c1 | - | - | - | - | - | -
Cc1cc(NC(=O)CCC(=O)N(c2ccccc2)C2(C(=O)NC3CCCCC3)CCCC2)no1 | - | - | - | - | - | -
CCC(C)(C)n1nnnc1C(c1ccc2ncccc2c1)N1CCN2CCCC2C1 (centres undefined) | - | - | - | - | - | -
CN(C)c1ccc(C(=S)NCc2ccco2)cc1 | - | - | - | - | - | -
